This passage reports ΔTm results from ChEMBL document CHEMBL5308504, “Tm Shift (DSF) assay results for EUbOPEN Chemogenomics Library” (2023).

Numbered stars: 1 amine (or outer) side, 2 acyl side, 3 side chain; on linkers, the order of the positions; unused ones are H or OH. Bridge positions count the residues as written; N and C are the ends. Square brackets hold non-standard residues; d marks the D form. Peptide text beside a SMILES is read from it. I, II: the chains in the order shown. Hexamethylenediamine = C(CCCN[*:2])CCN[*:1]; Dip = N[C@H](C(=O)O)C(c1ccccc1)c1ccccc1; Chg = N[C@H](C(=O)O)C1CCCCC1; NMeA = CN[C@@H](C)C(=O)O

Test [1] deals with Bromodomain-containing protein 4 (Homo sapiens) (UniProt O60885). The conditions noted are these: Compound concentration 20.0 uM, Protein concentration 2.0 uM, Result type QC Liability.
In test [2] the target is T1, Transcription intermediary factor 1-alpha (Homo sapiens) (UniProt O15164).
T1 sequence (whole entry): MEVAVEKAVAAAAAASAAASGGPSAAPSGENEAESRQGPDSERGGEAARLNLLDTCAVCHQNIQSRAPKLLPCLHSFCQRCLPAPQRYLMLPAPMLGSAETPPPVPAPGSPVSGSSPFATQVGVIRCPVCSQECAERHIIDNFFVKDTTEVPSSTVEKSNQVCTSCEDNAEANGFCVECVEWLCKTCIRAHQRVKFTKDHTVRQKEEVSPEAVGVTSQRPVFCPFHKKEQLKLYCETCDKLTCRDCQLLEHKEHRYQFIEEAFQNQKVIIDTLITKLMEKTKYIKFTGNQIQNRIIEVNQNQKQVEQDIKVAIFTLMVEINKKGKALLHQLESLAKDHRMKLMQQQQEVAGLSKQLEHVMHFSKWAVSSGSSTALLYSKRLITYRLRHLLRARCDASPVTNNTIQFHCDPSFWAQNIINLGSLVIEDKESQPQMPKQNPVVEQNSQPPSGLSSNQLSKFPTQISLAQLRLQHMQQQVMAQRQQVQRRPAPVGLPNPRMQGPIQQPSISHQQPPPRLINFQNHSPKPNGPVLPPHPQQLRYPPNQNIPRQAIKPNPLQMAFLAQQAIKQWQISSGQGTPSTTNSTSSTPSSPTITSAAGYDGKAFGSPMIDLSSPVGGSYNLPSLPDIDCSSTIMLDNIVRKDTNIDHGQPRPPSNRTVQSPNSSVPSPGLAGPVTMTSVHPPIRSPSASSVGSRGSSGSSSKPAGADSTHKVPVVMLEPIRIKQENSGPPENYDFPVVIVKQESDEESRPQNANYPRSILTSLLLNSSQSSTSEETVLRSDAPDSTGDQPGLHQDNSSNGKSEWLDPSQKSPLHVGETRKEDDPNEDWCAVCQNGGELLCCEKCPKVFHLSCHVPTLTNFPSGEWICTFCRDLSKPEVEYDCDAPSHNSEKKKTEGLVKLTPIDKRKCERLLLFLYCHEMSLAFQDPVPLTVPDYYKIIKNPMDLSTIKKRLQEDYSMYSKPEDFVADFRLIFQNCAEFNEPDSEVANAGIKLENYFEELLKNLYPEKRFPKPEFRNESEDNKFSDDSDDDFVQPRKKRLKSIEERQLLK
Conditions: Compound concentration 20.0 uM, Protein concentration 2.0 uM, Result type QC Liability.

By ΔTm is commonly meant the change in melting temperature against a reference sample. `CN(C)C/C=C/C(=O)Nc1ccc(C(=O)Nc2cccc(Nc3ncc(Cl)c(-c4c[nH]c5ccccc45)n3)c2)cc1`: the ΔTm in test [1] was -2.3 °C; in test [2], -1.56 °C.

With `COc1cc2nc(C)nc(NC3(c4ccccc4)CC3)c2cc1OC`, the ΔTm in test [1] is -0.74 °C; in test [2], 0.43 °C.

On to `O=C(O)Cc1ccc(CCNS(=O)(=O)c2ccc(Cl)cc2)cc1`, for which the ΔTm was -1.74 °C in test [1] and -0.53 °C in test [2].

As for `C[C@@H]1CC(=O)N(C2CC2)N=C1c1ccc(NC(=O)N2Cc3ccncc3C2)cc1`, the ΔTm was -0.04 °C in test [1] and 0.48 °C in test [2].

Consider `COc1cnccc1Nc1nc(-c2nn(Cc3c(F)cc(OCCO)cc3F)c3ccccc23)ncc1OC`, for which the shift in melting temperature (ΔTm) in test [1] was 0.84 °C; in test [2], -4.33 °C.

Take `CN1C(=O)[C@@H](NC(=O)c2cc(Cc3ccccc3)on2)COc2ccccc21`: the ΔTm in test [1] is -1.02 °C; in test [2], -3.21 °C.

For the molecule `CCN1CCN(Cc2ccc(Nc3ncc(F)c(-c4cc(F)c5nc(C)n(C(C)C)c5c4)n3)nc2)CC1`, the ΔTm in test [1] is -1.43 °C; in test [2], -2.28 °C.

For the molecule `Cc1nn(-c2ccccc2)c(Nc2ccccc2C(=O)O)c1-c1cc2nccnc2c(F)c1F`, the ΔTm in test [1] is -1.68 °C; in test [2], 0.83 °C.

As to `CN[C@@H](C)C(=O)N[C@H](C(=O)N1CCC[C@H]1C(=O)N[C@H](C(=O)NCCCCCCNC(=O)[C@@H](NC(=O)[C@@H]1CCCN1C(=O)[C@@H](NC(=O)[C@H](C)NC)C1CCCCC1)C(c1ccccc1)c1ccccc1)C(c1ccccc1)c1ccccc1)C1CCCCC1` (I: H-[NMeA][Chg]P[Dip] / II: H-[NMeA][Chg]P[Dip]; linker I:C-II:C via Hexamethylenediamine), the ΔTm in test [1] is -4.77 °C; in test [2] it was -4.59 °C.

With `CN1CCN(c2ccnc(NCCc3ccccc3)n2)CC1`, the ΔTm in test [1] is -0.31 °C; in test [2], -0.99 °C.

In the case of `Cn1nccc1-c1ccc(Sc2cccc(C3(C(N)=O)CCOCC3)c2)cc1`, the ΔTm in test [1] was -0.19 °C; in test [2], 0.56 °C.
